The results in this text go back to the OligoGym collection.
Also: reference of the scale not given here.

The first test addresses PPP2R2B. The experiment in a line: pooled miR-30 sensor sort-seq; sequence = guide strand. Conditions: shRNA.
As to TTCTTCTATTTCTAAACTCTTC, the sensor-assay potency score (higher = more potent) is -0.752. For TTAAATACTACAGACAACCTCA, the sensor-assay potency score (higher = more potent) amounted to 0.289.

As for TTTTACTCTCCTGCTCTCGTTG, the sensor-assay potency score (higher = more potent) is -0.655.

A further test concerns the target PPP2R4. The test is described as above. The conditions noted are these: shRNA.
Consider TTTAGGTAAACAGCCACCTCAG, for which the sensor-assay potency score (higher = more potent) was -0.616. For the sequence TGGAACTGTGTGGATCTCCTTT, the sensor-assay potency score (higher = more potent) is -1.01. As for TTCATCTCGGTAATAAACAGGA, the sensor-assay potency score (higher = more potent) was found to be 0.112.

On to TTGAAGTGCTGGATCACAGGGA, for which the sensor-assay potency score (higher = more potent) was 1.03. In the case of TTCTCATCCACAAAGTGTCTGG, the sensor-assay potency score (higher = more potent) is -0.351. Still for that read-out and setting: with TTTAATCTGAACAGCAATGAGG the figure was -0.87; with TTTGGAATGATGAAGTTCTGAG, -0.0141; with TTGAGGGTAAGGATGAATCCGA, -0.403. Same read-out and setting: with TTGAAGACAATAGCTATTTGGT the figure was -0.254; with TATTTGGTCATCCACCCGGAGC, -1.25; with TTTTGGAATGATGAAGTTCTGA, -0.939. In turn, TCTGCTTCCTCGGAGACTCTGT gave a sensor-assay potency score (higher = more potent) of 0.193.

The target in the next test is PPP3R1. The description is as above. Conditions: shRNA.
For the sequence TTACTCGCTGTACTAAAGGATT, the sensor-assay potency score (higher = more potent) was -1.35.

Consider TCTCCTTTGACACTGAACTGAG, for which the sensor-assay potency score (higher = more potent) is -0.401. Turning to TTTGCTGTAACTGTGTATCTTT, the sensor-assay potency score (higher = more potent) worked out at 0.559. As for AATATAGCCATCTTTATCCATG, the sensor-assay potency score (higher = more potent) is -1.54.

TAGCCTTTTAATTTCATCCGCA showed a sensor-assay potency score (higher = more potent) of 0.489.

On to TTATCTGCATTTATTATGGTTT, for which the sensor-assay potency score (higher = more potent) was -0.79. As for TTTGTCTACAATTTGCTGTAAC, the sensor-assay potency score (higher = more potent) was -1.15. As for TTTTTGTGGATATCTAGGCCAC, the sensor-assay potency score (higher = more potent) is -0.626. Same read-out and setting: the value for TAAAATCACAACTAGCACTTAA was -0.328; that for TTAAATCTCTTTCCTAGCCTTT was -0.556; that for TTCAATAACACTTAGTTGGCTT was 0.15. In the case of TTTTGTCTACAATTTGCTGTAA, the sensor-assay potency score (higher = more potent) was -0.67.

The next test has as its target PPY. The description is as above. The conditions noted are these: shRNA.
TGTATCTACGGAGATCAGCTGC gave a sensor-assay potency score (higher = more potent) of 0.303. Still for that read-out and setting: with TACTGGGCCATCTGCTCTGGTG the figure was -1.25; with ATCAGCTGCATACTGGGCCATC, -1.61; with TAACAGAGCCACGCAGGTGGAC, -1.08. Still for that read-out and setting: the value for TATCTACGGAGATCAGCTGCAT was 0.435; that for TCCTCTTTGTGTCTTTTCCCAT was -1.36; that for ATCTACGGAGATCAGCTGCATA was -1.14.

Consider TGTAGTAACAGAGCCACGCAGG, for which the sensor-assay potency score (higher = more potent) is -1.22. For the sequence TGTTGATGTATCTACGGAGATC, the sensor-assay potency score (higher = more potent) is -1.64.

With AGCATGTTGATGTATCTACGGA, the sensor-assay potency score (higher = more potent) is -1.31. On to TGATGTATCTACGGAGATCAGC, for which the sensor-assay potency score (higher = more potent) is -1.04.

Take TCTGGTGTGGCATTGTCCCCTG: the sensor-assay potency score (higher = more potent) was found to be 0.0817.
